Experimental data published in PubChem BioAssay AID435022 (Sanford-Burnham Center for Chemical Genomics, 2010).
The whole screen tested about 330,000 compounds, of which about 1,100 (0.33%) were called active. No stated cut-off is given here; in the data, active means inhibition above about 35%; inactive means the rest. Shown is part of a subset that was picked to be rich in actives.

Test: lowers stimulated NF-kB luciferase signal in 697 B cells – cell-based, luminescence, uHTS, B-cell NF-kB inhibitor project, primary screen (AID 435022)
Details: 697 B-cell NF-kB luciferase reporter, PMA/ionomycin, 16 h; at 4 µM; hits give high values

Row | Structure (SMILES) | inhibition
1 | CCOc1ccc(C2SCC(=O)Nc3c2c(C)nn3C2CCOC(C)(C)C2)cc1 (stereo not given) | 24.3% (inactive)
2 | COc1cc(-n2c(=S)[nH]c3ccc(C)cc3c2=O)c(Cl)cc1Cl | -21.6% (inactive)
3 | CCCCCCCCCCCCn1ccc(=N)cc1 | 90.6% (active)
4 | CN1C2C=C(N(C(=O)c3ccc(Cl)cc3)c3ccccc3)CC1CC2 (stereo not given) | -2.33% (inactive)
5 | COC(=O)COc1cc(C)cc2oc(=O)c3c(c12)CCCC3 | 13.3% (inactive)
